# Compounds without any hit were thinned out: in the full panel of roughly 79,000, 15% have a hit. Unmarked numbers belong to inactive results. Activity calls are given as the source filed them. No stated cut-off is given here; in the data, active means growth inhibition above about 70%; inactive means the rest.
# What was measured:
# [1] = NCI Yeast Anticancer Drug Screen. Data for the wt1 strain (AID 149);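 further: 0% = growth of vehicle-treated wt1 cultures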; conditions: S. cerevisiae wt1 strain (SPY 50644) growth inhibition, hits give high values
# Procedure, shortened: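 Using yeast strain wt1, compound-induced growth inhibition was determined against vehicle-treated cultures.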
# [2] = NCI Yeast Anticancer Drug Screen. Data for the rad50EPP+ strain (AID 151);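 further: 0% = growth of vehicle-treated control cultures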; conditions: S. cerevisiae rad50 mutant strain, hits give high values
# Procedure, shortened: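 rad50EPP+ yeast treated with test compounds. Readout: growth vs vehicle control.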
# [3] = NCI Yeast Anticancer Drug Screen. Data for the rad50 strain (AID 155);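 further: 0% = growth of vehicle-only cultures of the same strain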; conditions: S. cerevisiae rad50 strain growth inhibition, hits give high values
# Procedure, shortened: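 Relative growth inhibition (compound vs vehicle) was measured in yeast with a defined repair-gene alteration.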
# [4] = NCI Yeast Anticancer Drug Screen. Data for the mec2-1 strain (AID 157); conditions: S. cerevisiae mec2-1 strain, hits give high values
# Procedure, shortened: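 Growth inhibition is read against vehicle-treated controls after compound exposure of the mec2-1 yeast strain, which is defective in DNA damage repair or cell cycle control.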
# [5] = NCI Yeast Anticancer Drug Screen. Data for the CLN2oe strain (AID 163);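 further: 0% = growth of vehicle-only control cultures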; conditions: S. cerevisiae CLN2oe strain, hits give high values
# Procedure, shortened: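 Compound-treated yeast; growth vs vehicle ctrl = % inhibition. Genetically altered strain (cell-cycle control).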
# [6] = NCI Yeast Anticancer Drug Screen. Data for the cln2 rad14 strain (AID 165);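 further: 0% = growth equal to vehicle treated cultures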; conditions: S. cerevisiae cln2 rad14 strain, hits give high values
# Procedure, shortened: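 Growth inhibition, relative to vehicle-treated controls, is the read-out. The test organism is a yeast strain with defined genetic alterations, cln2 rad14.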
# [7] = NCI Yeast Anticancer Drug Screen. Data for the bub3 strain (AID 167); conditions: S. cerevisiae bub3 mutant strain, hits give high values
# Procedure, shortened: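 Screening used yeast with an engineered genetic alteration affecting cell cycle control. Compound-exposed cultures were compared with vehicle cultures, and reduced growth was taken as inhibition.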
# [8] = NCI Yeast Anticancer Drug Screen. Data for the wt2 strain (AID 169);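 further: 0% = growth of vehicle-treated yeast cultures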; conditions: S. cerevisiae wt2 strain growth inhibition, hits give high values
# Procedure, shortened: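 Compound exposure of yeast; growth compared with vehicle controls; inhibition reported.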
# [9] = NCI Yeast Anticancer Drug Screen. Data for the mlh1 strain (AID 171);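 further: 0% = growth of vehicle-treated control cultures of the same strain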; conditions: S. cerevisiae mlh1 strain growth inhibition, hits give high values
# Procedure, shortened: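 Compounds are applied to a genetically altered yeast strain, and its growth is compared with that of vehicle-treated cultures to give percent inhibition.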
# [10] = NCI Yeast Anticancer Drug Screen. Data for the sgs1 strain (AID 173);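 further: 0% = growth of vehicle-only control cultures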; conditions: S. cerevisiae sgs1 mutant, hits give high values
# Procedure, shortened: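 Compounds applied to genetically altered yeast; growth compared with vehicle-treated cultures to give % inhibition.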
# [11] = NCI Yeast Anticancer Drug Screen. Data for the mlh1 rad18 strain (AID 175); conditions: S. cerevisiae mlh1 rad18 strain growth inhibition, hits give high values
# Procedure, shortened: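 Cells of a genetically altered yeast strain, deficient in DNA damage repair, were treated with compound. Their growth was then compared with that of vehicle-treated cultures to give inhibition.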
# [12] = NCI Yeast Anticancer Drug Screen. Data for the rad18 strain (AID 177); conditions: S. cerevisiae rad18 mutant growth inhibition, hits give high values
# Procedure, shortened: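 Compounds are applied to a repair-deficient yeast strain, and growth is compared with that of vehicle-treated cultures to give percent inhibition.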
# [13] = NCI Yeast Anticancer Drug Screen. Data for the mgt1 strain (AID 153); conditions: S. cerevisiae mgt1 mutant growth inhibition, hits give high values
# Procedure, shortened: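 Growth inhibition relative to vehicle controls was scored for the mgt1 yeast strain after compound exposure.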
# [14] = NCI Yeast Anticancer Drug Screen. Data for the rad14 strain (AID 159);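 further: 0% = growth of vehicle-treated control cultures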; conditions: S. cerevisiae rad14 strain growth inhibition, hits give high values
# Procedure, shortened: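 Screen for anticancer potential: a yeast strain altered in DNA damage repair is grown with compound, and reduced growth is quantified against vehicle controls.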
# [15] = NCI Yeast Anticancer Drug Screen. Data for the sgs1 mgt1 strain (AID 161);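 further: 0% = growth of cultures given vehicle only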; conditions: S. cerevisiae sgs1 mgt1 strain, hits give high values
# Procedure, shortened: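 Percent growth inhibition was derived by comparing compound-exposed mutant yeast with vehicle-exposed cultures. The strain carries alterations in DNA damage repair.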
# [16] = at 5.0 µM (retest, dose inferred, filed as 0.5)
# [17] = at 50.0 µM (retest, dose inferred, filed as 5.0)
compound,measurement,setting,value
CCOC(=O)C1=C(C)NC(C)=C(C(=O)OCC)C1c1ccc(Cl)cc1,growth inhibition,[1]; at 1.2 µM,-23%
same,growth inhibition,[1]; at 3.7 µM,-10%
same,growth inhibition,[1]; at 11.0 µM,33%
same,growth inhibition,[1]; at 33.0 µM,60%
same,growth inhibition,[1]; at 100.0 µM,94% (active)
same,growth inhibition,[2]; at 1.2 µM,6%
same,growth inhibition,[2]; at 3.7 µM,4%
same,growth inhibition,[2]; at 11.0 µM,16%
same,growth inhibition,[2]; at 33.0 µM,0%
same,growth inhibition,[2]; at 100.0 µM,-8%
same,growth inhibition,[3]; at 1.2 µM,14%
same,growth inhibition,[3]; at 3.7 µM,35%
same,growth inhibition,[3]; [16],98% (active)
same,growth inhibition,[3]; at 11.0 µM,93% (active)
same,growth inhibition,[3]; at 33.0 µM,88% (active)
same,growth inhibition,[3]; [17],100% (active)
same,growth inhibition,[3]; at 50.0 µM,90.2% (active)
same,growth inhibition,[3]; at 100.0 µM,89% (active)
same,growth inhibition,[4]; at 1.2 µM,-9%
same,growth inhibition,[4]; at 3.7 µM,-5%
same,growth inhibition,[4]; [16],99% (active)
same,growth inhibition,[4]; at 11.0 µM,70% (active)
same,growth inhibition,[4]; at 33.0 µM,70% (active)
same,growth inhibition,[4]; [17],99% (active)
same,growth inhibition,[4]; at 50.0 µM,91.5% (active)
same,growth inhibition,[4]; at 100.0 µM,92% (active)
same,growth inhibition,[5]; at 1.2 µM,-4%
same,growth inhibition,[5]; at 3.7 µM,-10%
same,growth inhibition,[5]; at 11.0 µM,49%
same,growth inhibition,[5]; at 33.0 µM,83% (active)
same,growth inhibition,[5]; at 100.0 µM,88% (active)
same,growth inhibition,[6]; [16],27%
same,growth inhibition,[6]; [17],98% (active)
same,growth inhibition,[7]; at 1.2 µM,20%
same,growth inhibition,[7]; at 3.7 µM,44%
same,growth inhibition,[7]; [16],47%
same,growth inhibition,[7]; at 11.0 µM,85% (active)
same,growth inhibition,[7]; at 33.0 µM,81% (active)
same,growth inhibition,[7]; [17],98% (active)
same,growth inhibition,[7]; at 100.0 µM,93% (active)
same,growth inhibition,[8]; at 1.2 µM,-3%
same,growth inhibition,[8]; at 3.7 µM,-10%
same,growth inhibition,[8]; at 11.0 µM,74% (active)
same,growth inhibition,[8]; at 33.0 µM,85% (active)
same,growth inhibition,[8]; at 100.0 µM,96% (active)
same,growth inhibition,[9]; at 1.2 µM,-27%
same,growth inhibition,[9]; at 3.7 µM,-9%
same,growth inhibition,[9]; at 11.0 µM,44%
same,growth inhibition,[9]; at 33.0 µM,84% (active)
same,growth inhibition,[9]; at 100.0 µM,92% (active)
same,growth inhibition,[10]; at 1.2 µM,13%
same,growth inhibition,[10]; at 3.7 µM,19%
same,growth inhibition,[10]; at 11.0 µM,73% (active)
same,growth inhibition,[10]; at 33.0 µM,89% (active)
same,growth inhibition,[10]; at 100.0 µM,95% (active)
same,growth inhibition,[11]; [16],100% (active)
same,growth inhibition,[11]; [17],100% (active)
same,growth inhibition,[11]; at 50.0 µM,90.2% (active)
same,growth inhibition,[12]; at 1.2 µM,4%
same,growth inhibition,[12]; at 3.7 µM,14%
same,growth inhibition,[12]; at 11.0 µM,93% (active)
same,growth inhibition,[12]; at 33.0 µM,89% (active)
same,growth inhibition,[12]; at 100.0 µM,92% (active)
O=Cc1ccccc1B(O)O,growth inhibition,[1]; at 1.2 µM,-3%
same,growth inhibition,[1]; at 3.7 µM,-1%
same,growth inhibition,[1]; at 11.0 µM,66%
same,growth inhibition,[1]; at 33.0 µM,99% (active)
same,growth inhibition,[1]; at 100.0 µM,99% (active)
same,growth inhibition,[2]; at 1.2 µM,43%
same,growth inhibition,[2]; at 3.7 µM,79% (active)
same,growth inhibition,[2]; at 11.0 µM,94% (active)
same,growth inhibition,[2]; at 33.0 µM,97% (active)
same,growth inhibition,[2]; at 100.0 µM,99% (active)
same,growth inhibition,[13]; at 1.2 µM,0%
same,growth inhibition,[13]; at 3.7 µM,2%
same,growth inhibition,[13]; at 11.0 µM,76% (active)
same,growth inhibition,[13]; at 33.0 µM,99% (active)
same,growth inhibition,[13]; at 100.0 µM,99% (active)
same,growth inhibition,[4]; at 1.2 µM,2%
same,growth inhibition,[4]; at 3.7 µM,25%
same,growth inhibition,[4]; [16],-25%
same,growth inhibition,[4]; at 11.0 µM,97% (active)
same,growth inhibition,[4]; at 33.0 µM,99% (active)
same,growth inhibition,[4]; [17],96% (active)
same,growth inhibition,[4]; at 50.0 µM,99.6% (active)
same,growth inhibition,[4]; at 100.0 µM,100% (active)
same,growth inhibition,[14]; at 1.2 µM,3%
same,growth inhibition,[14]; at 3.7 µM,13%
same,growth inhibition,[14]; at 11.0 µM,90% (active)
same,growth inhibition,[14]; at 33.0 µM,99% (active)
same,growth inhibition,[14]; at 100.0 µM,99% (active)
same,growth inhibition,[15]; [16],-25%
same,growth inhibition,[15]; [17],95% (active)
same,growth inhibition,[15]; at 50.0 µM,98.9% (active)
same,growth inhibition,[5]; at 1.2 µM,-4%
same,growth inhibition,[5]; at 3.7 µM,11%
same,growth inhibition,[5]; at 11.0 µM,84% (active)
same,growth inhibition,[5]; at 33.0 µM,98% (active)
same,growth inhibition,[5]; at 100.0 µM,99% (active)
same,growth inhibition,[6]; [16],-52%
same,growth inhibition,[6]; [17],94% (active)
same,growth inhibition,[6]; at 50.0 µM,96.5% (active)
same,growth inhibition,[7]; at 1.2 µM,-14%
same,growth inhibition,[7]; at 3.7 µM,-8%
same,growth inhibition,[7]; [16],-83%
same,growth inhibition,[7]; at 11.0 µM,81% (active)
same,growth inhibition,[7]; at 33.0 µM,98% (active)
same,growth inhibition,[7]; [17],95% (active)
same,growth inhibition,[7]; at 50.0 µM,99% (active)
same,growth inhibition,[7]; at 100.0 µM,99% (active)
same,growth inhibition,[8]; at 1.2 µM,0%
same,growth inhibition,[8]; at 3.7 µM,1%
same,growth inhibition,[8]; at 11.0 µM,77% (active)
same,growth inhibition,[8]; at 33.0 µM,100% (active)
same,growth inhibition,[8]; at 100.0 µM,99% (active)
same,growth inhibition,[9]; at 1.2 µM,8%
same,growth inhibition,[9]; at 3.7 µM,14%
same,growth inhibition,[9]; at 11.0 µM,86% (active)
same,growth inhibition,[9]; at 33.0 µM,99% (active)
same,growth inhibition,[9]; at 100.0 µM,99% (active)
same,growth inhibition,[10]; at 1.2 µM,18%
same,growth inhibition,[10]; at 3.7 µM,66%
same,growth inhibition,[10]; at 11.0 µM,96% (active)
